Laboratory results taken from PubChem BioAssay AID2401 (Southern Research Specialized Biocontainment Screening …, 2010).
Out of some 2,200 compounds screened, about 530 (24%) were called active.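 How the source made its calls: active means inhibition above a set limit at one or more concentrations of the dose series; inactive means inhibition under that limit at every dose.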 Only a sample is shown. Where a call stands in place of a potency, no number is given. Potency and affinity values are given separately.

test: S. Typhimurium nonspecific reporter signal inhibition – Salmonella Typhimurium, GFP fluorescence, counter-screen for PhoP regulon inhibitor project, dose response (AID 2401); settings: 4 h; series mostly up to 150 µM;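 further: S. typhimurium with Mg-insensitive nmpC-GFP reporter grown at 10 µM Mg2+; drop in reporter fluorescence reflects general culture growth inhibition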

Compound | outcome
NC(=O)CCc1c[nH]c2ccccc12 | inactive
O=C(Cc1c[nH]c2ccccc12)N/N=C/c1ccc(F)cc1 | inactive
CCc1nn2cc(C(=O)c3cc(Cl)ccc3O)cnc2c1-c1ccc(F)cc1 | inactive
Cc1cc(C(=O)COC(=O)CNC(=O)c2ccco2)c(C)n1Cc1ccco1 | inactive
c1ccc(Nc2ccnc(Nc3ccccc3)n2)cc1 | inactive
Cc1[nH]c2ccccc2c1C(O)CN1CCN(c2cccc(C(F)(F)F)c2)CC1 (stereo not drawn) | inactive
Brc1cccc(CNc2nc3ccccc3n2CCN2CCCCC2)c1 | inactive
CC(C)CCNC(=S)Nc1ccc([N+](=O)[O-])cc1 | inactive
Cc1cc(C(=O)N/N=C/c2ccc[nH]2)no1 | inactive
CC1=CC(C)C2(CO)COC(c3ccccc3O)C1C2C (stereo not drawn) | inactive
CCOC(=O)c1sc(-c2ccc(C(F)(F)F)cc2)nc1O | inactive
CC(Oc1ccc(Cl)cc1)c1ccnn1S(=O)(=O)c1ccccc1 (stereo not drawn) | inactive
CC(=O)Nc1ccc(S(=O)(=O)N2CCC(n3cnc4cc(F)ccc43)CC2)cc1 | inactive
CCOC(=O)C1=C(C)N=c2s/c(=C\c3ccncc3)c(=O)n2C1c1ccc2c(c1)OCO2 (stereo not drawn) | inactive
COc1ccc(C(=O)COc2nc(C)cc(C)c2C#N)cc1 | inactive
COc1ccc2nc(NC(=O)C3CCCN3S(=O)(=O)c3ccc(C)cc3)sc2c1 (stereo not drawn) | inactive
Clc1ccc(Nc2ncnc3c2cnn3-c2ccccc2)cc1 | inactive
COc1cc(CNc2ccc(CNc3ncn[nH]3)cc2)ccc1OCC(=O)NC(C)(C)C | inactive
NC[C@@]12CCCC1C1CCC2C1 (stereo partly drawn) | inactive
O=C(Oc1ccc[nH]c1=O)c1cc([N+](=O)[O-])cc([N+](=O)[O-])c1 | inactive
CC(O)CNc1cc(N)c([N+](=O)[O-])cc1[N+](=O)[O-] (stereo not drawn) | inactive
CC(NC(=O)C1(C)CC1(Br)Br)C(C)(C)C (stereo not drawn) | inactive
Cc1cc(C(=O)N/N=C/c2cc(Br)cc(Br)c2OC(=O)c2ccccc2)n[nH]1 | inactive
Cc1cc2ncn(C3CC(=O)N(Cc4ccc(N5CCCC5=O)cc4)C3=O)c2cc1C (stereo not drawn) | inactive
O=C(CSc1nnc2n(C3CCCCC3)c(=O)c3ccccc3n12)OC1CCCCC1 | inactive

Compound | outcome
Cc1ccc2cc(C(=O)O)c(C)nc2c1 | inactive
Cc1ccccc1NC(=O)Nc1cccs1 | inactive
Cc1ccc(S(=O)(=O)N2CCCC2C(=O)OCc2ccco2)cc1 (stereo not drawn) | inactive
CCCOc1ccc(Cn2cnc3ccccc32)cc1 | inactive
Cc1cc(C)nc(NC(=O)Cc2cccs2)n1 | inactive
Cc1c(C)n(Cc2ccccc2)c2ncnc(N)c12 | inactive
O=C(NCc1cccnc1)c1cc2ccccc2oc1=O | inactive
CCn1cc(C(=O)NCc2ccncc2)c(=O)c2cc(F)c(N3CCN(C(=O)c4ccco4)CC3)cc21 | inactive
COC(=O)Cc1ccc(NC(=S)N2CCN(c3ccc(F)cc3)CC2)cc1 | inactive
Cc1cc(SCC(N)=O)nc(SCC(=O)c2ccccc2)n1 | inactive
COC(=O)C1(O)CC(C(C)C)=NN1C(=O)c1ccc(Cl)cc1 (stereo not drawn) | inactive
Cc1ccc(C(=O)NC(=S)Nc2cccc3c(C)cc(C)nc23)cc1 | inactive
Cc1ccc(Nc2nnc(C3C(=O)N(C)C4(C)CC3c3cc(Br)ccc3O4)s2)cc1 (stereo not drawn) | inactive
Cc1cccc(OCCSCc2nc3ccccc3[nH]2)c1 | inactive
Cn1c(SCC(=O)N2c3ccccc3CCc3ccccc32)nnc1-c1cc2ccccc2cc1O | inactive
O=C(Cn1nc(C(F)(F)F)c2c1CCCCC2)N1CCOCC1 | inactive
CCOC(=O)C1=CSC2=NS(=O)(=O)CCN12 | inactive
[O-]/[N+](=C\c1ccncc1)c1ccccc1 | inactive
Cc1c(C(=O)Nc2cccc(Cl)c2)c2ccccn2c1CCc1ccncc1 | inactive
COc1cc(C)ccc1OCCCOc1ccccc1Br | inactive
COC(=O)c1cc(C#N)c(Oc2ccccc2OC)nc1C | inactive
Cc1occc1C(=O)n1cnc2ccccc21 | inactive
COc1cccc2[nH]c3c(N4CCC(C)CC4)ncnc3c12 | inactive
NC(=O)C1(NC(=O)[C@@H]2CC3(CC(c4cccc(NC(=O)[C@@H]5CCC(=O)N5)c4)=NO3)CN2C(=O)Cc2ccc(Cl)cc2)CC1 (stereo partly drawn) | inactive
Cc1ccc(/C(O)=C2\C(=O)C(=O)N(CC(C)O)C2c2cccc(F)c2)cc1 (stereo not drawn) | inactive

Compound | outcome
CCCCOc1ccc(S(=O)(=O)NNC(=O)C2Cc3c(ccc4ccccc34)O2)cc1 (stereo not drawn) | inactive
O=C(CN1CCCCC1)Nc1cccc(Br)c1 | inactive
Cc1ccc(S(=O)(=O)c2c(C(=O)c3ccccc3)cnc3cc4c(cc23)OCCO4)cc1 | inactive
OC(COc1ccc2ccccc2c1Br)Cn1ccnc1 (stereo not drawn) | inactive
CC(C)c1ccc(C2NC(=O)NC3=C2CCc2ccccc23)cc1 (stereo not drawn) | inactive
CCCCOc1ccc(NC(=O)Nc2nnc(C)s2)cc1 | inactive
O=C(Nc1ccc(Cl)c(Cl)c1)Nc1ccccc1O | inactive
N/C(=N/OC(=O)c1ccccc1Cl)c1ncc([N+](=O)[O-])s1 | inactive
CC(=O)c1ccc(NC(=O)Nc2cccc(Cl)c2)cc1 | inactive
Cc1ccc(Oc2ccc3c(c2)C(=O)N(c2ccc(S(=O)(=O)Nc4nccs4)cc2)C3=O)cc1 | inactive
CN(C)C(CNC(=O)Nc1cccc(Cl)c1)c1cccnc1 (stereo not drawn) | inactive
COc1ccc(N2CCN(C(=O)C3CCCO3)CC2)cc1 (stereo not drawn) | inactive
CN1C(=O)CC(P(=O)(c2ccccc2)c2ccccc2)N(C)C1=O (stereo not drawn) | inactive
c1ccc(OCCCN2CCCC2)cc1 | inactive
O=C(C1CCN(C2CC(=O)N(Cc3ccccc3)C2=O)CC1)N1CCCCCC1 (stereo not drawn) | inactive
COc1cccc(NC(=O)Cn2c(=O)n(CCCC(=O)NCc3ccco3)c(=O)c3ccccc32)c1 | inactive
Nc1ccc2oc3ccccc3c2c1 | inactive
Nc1ccc2oc(=O)c3ccccc3c2c1 | inactive
COC(=O)c1sccc1NC(=O)CSc1ccccc1NS(=O)(=O)c1ccc(Cl)cc1 | inactive
Cc1ccc(N2C(=O)CC(n3ccnc3)C2=O)cc1C (stereo not drawn) | inactive
CCN(CC)CCCn1c(=S)[nH]c2cc(OC)c(OC)cc2c1=O | inactive
CC(=O)C1=C(C)Nc2ncnn2C1c1ccccc1OCc1ccccc1 (stereo not drawn) | inactive
CCOc1ccc(-n2c(SCc3nc(-c4ccc(C)cc4)no3)nnc2-c2ccncc2)cc1 | inactive
